Inconclusive results are not listed. The source made the active and inactive calls. Unless noted, calls follow the shape of the dose curve; as a rule, active = well fitted curve in the direction sought with a large enough effect in the repeat runs; inconclusive = weak or mixed curves; inactive = no such curve, though single readings can be large; an effect the other way counts as inactive or inconclusive.
What was measured:
[1] = qHTS RealTime-Glo MT Cell Viability Assay in HEK293 cells - 8 hour (AID 1224887); also: top concentration of the series differs between compounds; nearly all actives have a fitted effect of over 50% in size
Procedure, shortened: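 Kinetic, non-lysing viability readout. Seed HEK293 (600/well) with reagent, incubate 5 h at 37 C/5% CO2, pin 23 nL compound in DMSO, incubate at 37 C, read luminescence at 0, 8, 16, 24, 32, 40 h.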

[2] = A CellTox Green Cytotoxicity Assay to monitor cytotoxicity in HEK293 cells - 16 hour (AID 1224888); also: nearly all actives have a fitted effect of over 35% in size
Procedure, shortened: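 Real-time, in one plate: 600 HEK293 cells/well with dead-cell DNA dye, pinned compound after 5 h, 37 C incubation over 40 h; viable cells give no appreciable fluorescence.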

[3] = qHTS RealTime-Glo MT Cell Viability Assay in HepG2 cells - 0 hour (AID 1224889); also: nearly all actives have a fitted effect of over 50% in size
Procedure, shortened: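 HepG2 suspension premixed with RealTime-Glo reagents is plated at 600 cells per well and left 5 h at 37 C/5% CO2. Compounds in DMSO then go in, and bioluminescence reflecting viable cell number is recorded over 40 h.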

[4] = qHTS assay to identify small molecule antagonists of the estrogen receptor alpha (ER-alpha) signaling pathway using the BG1 cell line in the presence of 0.1 nM 17-beta-estradiol - cell viability counter screen (AID 1259241); also: nearly all actives have a fitted effect of over 40% in size
Procedure, shortened: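 Viability in VM7Luc4E2 cells after 22 hr compound exposure under 0.1 nM 17beta-estradiol stimulation, by CellTiter-Fluor.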

[5] = qHTS assay to identify small molecule antagonists of the androgen receptor (AR) signaling pathway using the MDA cell line in the presence of 0.5 nM R1881 - cell viability counter screen (AID 1259242); also: nearly all actives have a fitted effect of over 45% in size
Procedure, shortened: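 Cells seeded at 3,000/well and allowed 5 hr at 37C, 0% CO2 before compound transfer and R1881 (0.5 nM final) addition; 16 hr later, live-cell protease fluorescence indicated cytotoxicity.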

[6] = qHTS assay to identify small molecule HDAC inhibitors (AID 1259364);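 also: wild-type HCT-116 cells with endogenous class I/II HDAC activity; top concentration of the series differs between compounds; nearly all actives have a fitted effect of over 45% in size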
Procedure, shortened: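 HCT-116 wt cells, 1,500/well, overnight attach. Compounds (DMSO) 2 h, 37 °C. HDAC-Glo I/II, 30 min RT. Luminescence.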

[7] = qHTS assay to identify small molecule HDAC inhibitors - cell viability counter screen (AID 1259365); also: series mostly up to about 92 µM; nearly all actives have a fitted effect of over 50% in size
Procedure, shortened: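 Cytotoxicity was gauged in wild-type HCT-116 cells after a brief 2hr treatment with DMSO-dissolved compounds at 37C and 5% CO2, using CellTiter-Glo luminescence developed for 30min at room temperature.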

[8] = qHTS assay to identify small molecule agonists of the sonic hedgehog signaling (Shh) pathway - cell viability counter screen (AID 1259366); also: nearly all actives have a fitted effect of over 50% in size
Procedure, shortened: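 Stable Gli1-Luc NIH/3T3 clone, 2,000 cells/well. Compound exposure 24hr at 37C. Read-out: CellTiter-Fluor fluorescence.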

[9] = qHTS assay to identify small molecule antagonists of the sonic hedgehog signaling (Shh) pathway - cell viability counter screen (AID 1259367); also: nearly all actives have a fitted effect of over 55% in size
Procedure, shortened: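 Conditioned medium drove Shh signaling in 3T3 Gli1-Luc cells exposed to compounds at 37C and 5% CO2. Viability was determined from CellTiter-Fluor fluorescence, with reagent incubated 1 hr after 23 hr of treatment.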

[10] = qHTS assay to identify small molecule agonists of the sonic hedgehog signaling (Shh) pathway (AID 1259368; calls by dose curve;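 also: NIH/3T3-derived 3T3Gli1-Luc cells carrying a stable Gli1-driven firefly luciferase reporter; series mostly up to about 92 µM; nearly all actives have a fitted effect of over 15% in size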)
Procedure, shortened: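 Following a 24 hr incubation with DMSO-dissolved compounds at 37 C, 5% CO2, Gli1-Luc NIH/3T3-derived cells received luciferase reagent for 30 min at room temperature prior to luminescence measurement.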

[11] = qHTS assay to identify small molecule antagonists of the sonic hedgehog signaling (Shh) pathway (AID 1259369; calls by dose curve; also: nearly all actives have a fitted effect of over 45% in size)
Procedure, shortened: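 Read-out is luminescence from a firefly luciferase gene controlled by the Gli1 response element, in 3T3Gli1-Luc cells pre-incubated 4hr then exposed to compounds and conditioned medium for 24hr.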

[12] = target: Estrogen receptor beta (Homo sapiens) (UniProt Q92731); assay: qHTS assay to identify small molecule agonists of the estrogen receptor beta (ER-beta) signaling pathway (AID 1259377; active = well fitted activation curve with a large enough effect in the signal ratio in the repeat runs, not every such curve was filed as active; the % refers to the signal ratio)
Sequence of Estrogen receptor beta (Homo sapiens) (Q92731 whole entry, looked up): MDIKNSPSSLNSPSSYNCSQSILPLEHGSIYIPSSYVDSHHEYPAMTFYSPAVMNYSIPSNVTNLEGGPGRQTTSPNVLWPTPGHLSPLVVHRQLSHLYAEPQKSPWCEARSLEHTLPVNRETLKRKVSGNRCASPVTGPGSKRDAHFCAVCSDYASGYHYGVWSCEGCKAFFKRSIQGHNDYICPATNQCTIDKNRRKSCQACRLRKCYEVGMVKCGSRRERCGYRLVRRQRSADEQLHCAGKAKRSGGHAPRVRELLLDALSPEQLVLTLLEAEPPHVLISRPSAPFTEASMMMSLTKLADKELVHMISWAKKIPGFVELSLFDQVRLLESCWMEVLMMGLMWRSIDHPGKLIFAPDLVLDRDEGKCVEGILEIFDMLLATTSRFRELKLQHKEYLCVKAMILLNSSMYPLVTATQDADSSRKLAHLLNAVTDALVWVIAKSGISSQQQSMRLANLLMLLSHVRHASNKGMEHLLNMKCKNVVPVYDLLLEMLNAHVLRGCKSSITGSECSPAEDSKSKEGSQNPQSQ
Procedure, shortened: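 Measured by fluorescence intensity from a B/G FRET beta-lactamase substrate (2 h, room temperature) in ER-beta-UAS-bla HEK293T cells treated with DMSO-dissolved compounds for 16 hr at 37C and 5% CO2.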

[13] = target: Estrogen receptor beta (Homo sapiens) (UniProt Q92731); assay: qHTS assay to identify small molecule antagonists of the estrogen receptor beta (ER-beta) signaling pathway (AID 1259378; active = well fitted inhibition curve with a large enough effect in the signal ratio in the repeat runs, not every such curve was filed as active; the % refers to the signal ratio)
Procedure, shortened: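 ER-beta-UAS-bla HEK293T (GripTite) cells in 2% charcoal-stripped FBS medium were preincubated 6 hr at 37C, dosed with compound, then stimulated with 1 nM E2 (final) for 16 hr; beta-lactamase reporter read by B/G FRET fluorescence after 2 hr substrate loading.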

[14] = qHTS assay to identify small molecule agonists of the androgen receptor (AR) signaling pathway in the presence of an antagonist - cell viability counter screen (AID 1259379);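 also: MDA-kb2 human breast cancer cells carrying an MMTV luciferase reporter; series mostly up to about 92 µM; nearly all actives have a fitted effect of over 25% in size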
Procedure, shortened: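 Each compound was tested at 15 concentrations on MDA-kb2 cells in the presence of 3.0uM nilutamide. Viability was measured by CellTiter-Fluor fluorescence after a 16 hr incubation at 37C in a CO2-free atmosphere.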

[15] = qHTS assay to identify small molecule agonists of the estrogen receptor beta (ER-beta) signaling pathway - cell viability counter screen (AID 1259380); also: nearly all actives have a fitted effect of over 30% in size
Procedure, shortened: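 Compounds dissolved in DMSO were pin-transferred onto ER-beta-UAS-bla HEK293T cells that had settled 6 hr, and exposure ran 16 hr at 37C. Following the reporter read, CellTiter-Glo luminescence after 30 min at room temperature indicated cytotoxicity.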

[16] = A CellTox Green Cytotoxicity Assay to monitor cytotoxicity in HepG2 cells - 8 hour (AID 1224890); also: nearly all actives have a fitted effect of over 45% in size
Procedure, shortened: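 Cytotoxicity was tracked as dead-cell DNA fluorescence in HepG2 cells treated with test compounds at 37 C; each time-point value comes from one kinetic series spanning 0, 8, 16, 24, 32 and 40 h.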

[17] = target: Estrogen receptor (Homo sapiens) (UniProt P03372); assay: qHTS assay to identify small molecule antagonists of the estrogen receptor alpha (ER-alpha) signaling pathway using the BG1 cell line in the presence of 0.1 nM 17-beta-estradiol (AID 1259244); also: nearly all actives have a fitted effect of over 50% in size
Sequence of Estrogen receptor (Homo sapiens) (P03372 whole entry, looked up): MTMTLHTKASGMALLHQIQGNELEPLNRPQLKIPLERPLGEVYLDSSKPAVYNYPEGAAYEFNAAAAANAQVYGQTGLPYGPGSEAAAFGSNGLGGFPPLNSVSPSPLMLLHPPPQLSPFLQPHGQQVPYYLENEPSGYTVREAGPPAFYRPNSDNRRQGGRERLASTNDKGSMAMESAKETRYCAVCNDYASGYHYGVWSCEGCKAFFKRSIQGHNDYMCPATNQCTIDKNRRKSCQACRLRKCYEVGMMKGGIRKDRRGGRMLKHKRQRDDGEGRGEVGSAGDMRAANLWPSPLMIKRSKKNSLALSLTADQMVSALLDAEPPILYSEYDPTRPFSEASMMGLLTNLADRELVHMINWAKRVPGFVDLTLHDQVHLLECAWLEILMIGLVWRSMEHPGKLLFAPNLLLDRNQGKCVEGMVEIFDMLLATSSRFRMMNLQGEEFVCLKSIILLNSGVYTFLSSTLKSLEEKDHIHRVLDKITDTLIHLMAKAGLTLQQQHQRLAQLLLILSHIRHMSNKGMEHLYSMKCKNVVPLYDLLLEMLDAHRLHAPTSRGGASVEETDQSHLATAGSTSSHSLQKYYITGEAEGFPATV
Procedure, shortened: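 Luciferase signal from VM7Luc4E2 ERE-reporter cells, co-dosed with test compound and 0.1 nM final 17beta-estradiol for 22 h, read with ONE-Glo.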

[18] = target: Androgen receptor (Homo sapiens) (UniProt P10275); assay: qHTS assay to identify small molecule antagonists of the androgen receptor (AR) signaling pathway using the MDA cell line in the presence of 0.5 nM R1881 (AID 1259243); also: nearly all actives have a fitted effect of over 50% in size
Sequence of Androgen receptor (Homo sapiens) (P10275 whole entry, looked up): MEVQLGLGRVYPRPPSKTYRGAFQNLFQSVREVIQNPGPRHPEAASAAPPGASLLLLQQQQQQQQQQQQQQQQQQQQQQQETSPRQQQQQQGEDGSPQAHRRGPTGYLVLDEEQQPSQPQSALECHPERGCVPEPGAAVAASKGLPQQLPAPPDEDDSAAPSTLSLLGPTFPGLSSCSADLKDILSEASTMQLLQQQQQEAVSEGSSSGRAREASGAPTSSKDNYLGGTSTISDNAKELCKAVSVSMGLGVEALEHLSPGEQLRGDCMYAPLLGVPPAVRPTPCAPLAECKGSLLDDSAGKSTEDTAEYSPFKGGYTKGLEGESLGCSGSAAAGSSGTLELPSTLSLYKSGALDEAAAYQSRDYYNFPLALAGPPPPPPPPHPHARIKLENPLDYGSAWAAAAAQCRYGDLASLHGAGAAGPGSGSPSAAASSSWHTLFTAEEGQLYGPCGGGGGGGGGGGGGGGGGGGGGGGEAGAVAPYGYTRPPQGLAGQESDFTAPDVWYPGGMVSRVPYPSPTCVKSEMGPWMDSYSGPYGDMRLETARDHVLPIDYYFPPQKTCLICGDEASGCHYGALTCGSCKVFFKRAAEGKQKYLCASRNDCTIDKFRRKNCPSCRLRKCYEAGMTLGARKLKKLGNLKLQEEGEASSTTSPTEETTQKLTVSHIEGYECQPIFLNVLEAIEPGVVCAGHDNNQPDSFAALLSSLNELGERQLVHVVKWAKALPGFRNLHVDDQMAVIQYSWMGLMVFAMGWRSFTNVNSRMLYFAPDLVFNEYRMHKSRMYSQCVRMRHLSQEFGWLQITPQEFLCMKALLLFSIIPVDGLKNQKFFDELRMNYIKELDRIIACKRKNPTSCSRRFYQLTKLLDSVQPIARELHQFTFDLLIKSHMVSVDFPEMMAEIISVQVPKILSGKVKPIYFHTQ
Procedure, shortened: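 Luminescence from an AR/GR-responsive MMTV-luciferase construct in MDA-kb2 breast carcinoma cells, read 30 min after ONE-Glo, following 16 hr co-treatment with compounds and 0.5 nM R1881.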

[19] = qHTS assay to identify small molecule phospholipidosis (PLD) inducers (AID 1259344; active = well fitted curve in the direction sought with a large enough effect; an effect the other way counts as inactive or inconclusive)
Procedure, shortened: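 After 4 h attachment on collagen I, HepG2 cells were dosed with compound alongside LipidTOX Red, kept 24 h at 37 C, fixed, and imaged for lamellar phospholipid pits.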
% is scaled to controls: 0 for no effect and ±100 for the full control effect.

CCCCC/C=C/CC(=O)OC
inactive: Potency [1] | Potency [2] | Potency [3] | Potency [4] | Potency [5] | Potency [6] | outcome [7] | Potency [8] | Potency [9] | outcome [10] | Potency [11] | Potency [12] | outcome [13] | Potency [14] | outcome [15]

O=S(=O)(O)CCO
inactive: Potency [1] | Potency [2] | Potency [3] | Potency [16] | Potency [4] | Potency [17] | Potency [8] | Potency [9] | Potency [11] | outcome [13] | Potency [14] | outcome [15]

C[Si]1(C)N[Si](C)(C)N[Si](C)(C)N1
inactive: Potency [1] | Potency [3] | Potency [16] | Potency [4] | Potency [5] | Potency [17] | Potency [6] | outcome [7] | outcome [10] | Potency [11] | Potency [14] | outcome [15]

CC(=O)OC[C@H]1O[C@@H](OC(C)=O)[C@H](OC(C)=O)[C@@H]1OC(C)=O
inactive: Potency [1] | Potency [2] | Potency [3] | Potency [16] | Potency [4] | outcome [18] | Potency [17] | Potency [9] | Potency [11] | Potency [14] | outcome [15]

CN[C@@H]1[C@H](O)[C@H](NC)[C@H]2O[C@@]3(O)C(=O)C[C@@H](C)O[C@H]3O[C@@H]2[C@H]1O
inactive: Potency [1] | Potency [2] | Potency [16] | Potency [4] | Potency [5] | outcome [18] | Potency [17] | outcome [19] | Potency [6] | outcome [7] | Potency [8] | outcome [10] | Potency [11] | outcome [15]

C=C[Si](C)(C)O[Si](C)(C)C=C
inactive: Potency [1] | Potency [2] | Potency [3] | Potency [16] | Potency [4] | Potency [5] | Potency [6] | outcome [7] | Potency [8] | Potency [9] | outcome [10] | Potency [11] | outcome [15]

O=S1(=O)CCCC1
inactive: Potency [1] | Potency [2] | Potency [3] | Potency [16] | Potency [4] | Potency [5] | Potency [6] | outcome [7] | Potency [8] | Potency [11] | Potency [12] | outcome [13] | Potency [14] | outcome [15]

c1ccc(CNc2ncnc3nc[nH]c23)cc1
inactive: Potency [2] | Potency [3] | Potency [4] | outcome [7] | Potency [8] | Potency [9] | outcome [10] | Potency [11] | Potency [12] | outcome [13] | outcome [15]

CN(C1CCCCC1)S(=O)(=O)c1ccccc1N
inactive: Potency [1] | Potency [2] | Potency [16] | Potency [4] | Potency [5] | Potency [6] | outcome [7] | Potency [8] | Potency [9] | outcome [10] | Potency [12] | Potency [14] | outcome [15]

Cc1ccccc1C(=O)N1CC/C(=N\OS(=O)(=O)O)c2ccc(Cl)cc21
inactive: Potency [1] | Potency [2] | Potency [3] | Potency [4] | Potency [17] | PLD induction [19] -2.19% [at 7.66 µM] | Potency [6] | outcome [7] | Potency [8] | Potency [9] | Potency [11] | Potency [12] | outcome [13] | Potency [14] | outcome [15]

Cc1ccccc1N1CCN(CCc2nnc3n2CCCC3)CC1
inactive: Potency [1] | Potency [3] | Potency [16] | Potency [4] | Potency [5] | Potency [6] | outcome [7] | Potency [8] | Potency [9] | outcome [10] | Potency [11] | Potency [12] | outcome [13] | Potency [14] | outcome [15]

From PubChem BioAssay (Tox21)
